About 79,000 compounds went through this panel and 15% of them were active in at least one assay; those are over-represented in the sample as a whole. Rule as the data show it: active = growth inhibition above about 70%; inactive = the rest.
What was measured:
[1] = NCI Yeast Anticancer Drug Screen. Data for the rad50 strain (AID 155);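 also: 0% = growth of vehicle-only cultures of the same strain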; details: S. cerevisiae rad50 strain growth inhibition; at 50.0 µM; active compounds read high
Method in brief: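 DNA repair mutant yeast, compound exposure, growth read-out; inhibition is taken relative to vehicle.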

[2] = NCI Yeast Anticancer Drug Screen. Data for the mec2-1 strain (AID 157); details: S. cerevisiae mec2-1 strain, at 50.0 µM, active compounds read high
Method in brief: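 Mutant yeast (mec2-1) grown with compound; growth inhibition relative to vehicle control reported.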

[3] = NCI Yeast Anticancer Drug Screen. Data for the sgs1 mgt1 strain (AID 161);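 also: 0% = growth of cultures given vehicle only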; details: S. cerevisiae sgs1 mgt1 strain, at 50.0 µM, active compounds read high
Method in brief: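 Yeast cells carrying a defined DNA-repair defect were exposed to test compounds. Growth inhibition was measured relative to vehicle-treated controls.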

[4] = NCI Yeast Anticancer Drug Screen. Data for the cln2 rad14 strain (AID 165);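 also: 0% = growth equal to vehicle treated cultures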; details: S. cerevisiae cln2 rad14 strain, at 50.0 µM, active compounds read high
Method in brief: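 Readout is yeast growth inhibition versus vehicle-treated controls, using a strain with cln2 and rad14 alterations exposed to compound.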

[5] = NCI Yeast Anticancer Drug Screen. Data for the bub3 strain (AID 167); details: S. cerevisiae bub3 mutant strain, at 50.0 µM, active compounds read high
Method in brief: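 In this screen, a yeast mutant lacking normal mitotic checkpoint function is challenged with compound. Relative growth versus vehicle gives the inhibition value.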

[6] = NCI Yeast Anticancer Drug Screen. Data for the mlh1 rad18 strain (AID 175); details: S. cerevisiae mlh1 rad18 strain growth inhibition; at 50.0 µM; active compounds read high
Method in brief: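 Genetically defined yeast (DNA repair-deficient) exposed to compounds; growth inhibition determined relative to vehicle.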

Measured: growth inhibition

O=C1CCCC/C1=C1/SC(=Nc2ccccc2)C(=Nc2ccccc2)N1c1ccccc1
inactive: [1] 21.2% | [2] 16.1% | [3] 16.2% | [4] 31% | [5] 19.1% | [6] 8.6%

Cc1cc(/C=C\[N+](=O)[O-])c(C)c2c1oc1ccccc12
inactive: [1] -10.8% | [2] -2.55% | [3] 2.1% | [4] 4.75% | [5] 2.4% | [6] -7.05%

CCOC(Nc1ccc(Cl)cc1Cl)C(=O)c1ccccc1 (stereo not given)
inactive: [1] 8.65% | [2] 6.05% | [3] -2.8% | [4] 1.85% | [5] 11.8% | [6] 1.8%

O=C(NO)c1ccc([N+](=O)[O-])cc1
inactive: [1] 58.2% | [2] 31.1% | [3] 46.3% | [4] 7.05% | [5] 17.8% | [6] 22.2%

COc1cc2c(cc1OC)C(=O)C(C1=C(SC(=N)N)C(=O)c3cc(OC)c(OC)cc31)C2 (stereo not given)
inactive: [1] -7.4% | [2] -21.9% | [3] -7.75% | [4] -0.65% | [5] 2.85% | [6] -2%

O=C1C=CC(=O)C2CC=CCC12 (stereo not given)
inactive: [1] 24.2% | [2] 50.4% | [3] 1.7% | [4] -6.15% | [5] 4.55% | [6] 26.1%

Cc1cc(C)nc(NS(=O)(=O)c2ccc(NC(=O)c3cccn4c(=O)c5ccccc5nc34)cc2)n1
inactive: [1] 12.7% | [2] 0.6% | [3] 16.9% | [4] 27.6% | [5] 27.1% | [6] 0.25%

N#CCc1nn(-c2ccccc2)c2ncn(N)c(=N)c12
inactive: [1] -8.45% | [2] -14.8% | [3] -9.6% | [4] -22.2% | [5] 6.2% | [6] -12.2%

O=C(O)CC(CC(=O)O)c1ccc(F)cc1
inactive: [1] -2% | [2] 0.95% | [3] -10.2% | [4] -2.35% | [5] 2.05% | [6] -8.5%

O=C(/C=C/c1ccc2c(c1)OCO2)C1CC1
inactive: [1] 6.45% | [2] 11.1% | [3] 28.2% | [4] 8.25% | [5] 27.7% | [6] 16.9%

CSc1ccc(C)c(/C=N/Nc2ccc([N+](=O)[O-])cc2[N+](=O)[O-])c1
inactive: [1] 7.05% | [2] 26.9% | [3] 18.4% | [4] -13.6% | [5] 0.5% | [6] 3.25%

N#CC1(NC(=O)N(CCCl)N=O)CCCCC1
inactive: [1] 4.8% | [2] 1.25% | [3] -0.6% | [4] 5.65% | [5] 9.95% | [6] -27.9%

O=C1c2ccccc2C2(c3ccccc3)C=NNC12c1ccccc1 (stereo not given)
inactive: [1] 21.5% | [2] 6.9% | [3] 18.2% | [4] 4.4% | [5] 55.5% | [6] 25.1%

O=[n+]1c2c(n([O-])c3ccccc31)CCCCC2
inactive: [1] 19.6% | [2] -12.7% | [3] -1.9% | [4] -32.5% | [5] -8.35% | [6] -2.85%

CCN(CC)c1ccc2c(c1)Oc1ccc(N(C(C)=O)c3ccccc3)cc1C21OC(=O)c2ccccc21 (stereo not given)
inactive: [1] 25.5% | [2] 13.1% | [3] 29.6% | [4] 31% | [5] 51.4% | [6] 19.2%

Cc1cc(N=Nc2ccc(N=Nc3ccc(S(=O)(=O)O)cc3)cc2)cc(C(=O)O)c1O
inactive: [1] 12% | [2] -9.4% | [3] -2.85% | [4] -8% | [5] -19.7% | [6] 4.25%

O=C(CS(=O)(=O)Cc1ccccc1)N1CCOCC1
inactive: [1] -9.4% | [2] -13.3% | [3] -6.55% | [4] -3.8% | [5] -3% | [6] -27.5%

CCOC(=O)C(=O)Cc1cnccn1
inactive: [1] -25.2% | [2] -12.7% | [3] -11.8% | [4] -0.9% | [5] -17.8% | [6] -2.65%

CC(C)(C)C1CCC(C(=O)O)CC1 (stereo not given)
inactive: [1] 24.4% | [2] -3.05% | [3] 19.8% | [4] 10.6% | [5] 5.6% | [6] 24.9%

OC1CCCCC1[n+]1ccccc1 (stereo not given)
inactive: [1] -7.8% | [2] -0.6% | [3] -7.45% | [4] -24.1% | [5] -7.35% | [6] -0.55%

NC(=O)Nc1ccc(Cl)cc1[N+](=O)[O-]
inactive: [1] -4.35% | [2] -8.5% | [3] 17.6% | [4] -46.5% | [5] -6.45% | [6] -7.1%

C1OC2OC3OCOC3C2O1 (stereo not given)
inactive: [1] 16.4% | [2] 2.85% | [3] -2.1% | [4] -58.2% | [5] 17% | [6] -8.8%

CC1(C)CNC[C@](C)(OCCCO[C@@]2(C)CNCC(C)(C)NC2=O)C(=O)N1
inactive: [1] -11.4% | [2] -33.5% | [3] -21.2% | [4] 25.6% | [5] 3.95% | [6] -9.45%

O=COCCc1ccccc1
inactive: [1] -17.9% | [2] -6.2% | [3] 8.35% | [4] 5.4% | [5] -8.15% | [6] 3.7%

CC(=O)OC1CC(O)C23COC(O)C1(C)C2CC(O)C1(C)C3C(=O)C(O)C2(C)C(c3ccoc3)CC3OC321 (stereo not given)
inactive: [1] -9.9% | [2] 2.75% | [3] -11.3% | [4] 0.2% | [5] -2.2% | [6] -37.7%

Fc1ccc(-c2nnc(-c3ccc4ccccc4c3)o2)cc1
inactive: [1] 18.1% | [2] -11.3% | [3] 21.4% | [4] 12.2% | [5] 35.8% | [6] -1.3%

Cc1ccc(SC(=O)N2C(=S)NC(=NC3CCCCC3)C23CCCCC3)cc1
inactive: [1] -14% | [2] -9.05% | [3] -4.05% | [4] -41.3% | [5] -32.5% | [6] -24.5%

Cc1cc(N(CCC#N)CCC#N)ccc1/C(N=Nc1ccccc1)=N\NC(=O)c1cc(Cl)ccc1O
inactive: [1] 18.8% | [2] 9.8% | [3] 2.7% | [4] -3% | [5] -17.4% | [6] 30.9%

CCCCOC(=O)NC(=O)c1cc2cccc(OC)c2oc1=O
inactive: [1] 17.1% | [2] 21.6% | [3] 14.4% | [4] 14.3% | [5] 14.8% | [6] 10.2%

COC(=O)C[C@H]1CCC2(OCCO2)[C@]1(C)C(=O)OC
inactive: [1] -10.7% | [2] -11.6% | [3] -11.2% | [4] -23.4% | [5] -6.9% | [6] -27.1%

CC(=O)/C(C=Nc1c(C)n(C)n(C)c1=O)=C(/O)c1ccccc1
inactive: [1] 0.15% | [2] 4.05% | [3] -10.4% | [4] 7.55% | [5] -19.6% | [6] 16%

CCOC(=O)c1c(Nc2ccc(OC)cc2)n[nH]c1C
inactive: [1] -7.85% | [2] -34.3% | [3] 15.6% | [4] 9.6% | [5] 8.65% | [6] -8.65%

Cc1ccc(NC(=O)Oc2ccc(Br)cc2Br)c(Cl)c1
inactive: [1] 21.1% | [2] 17.9% | [3] 16.7% | [4] -0.25% | [5] -6.3% | [6] 41.6%

Oc1ccc(-c2cc(-c3c(O)cc(O)cc3O)on2)cc1
inactive: [1] 4.25% | [2] -1.45% | [3] -17.4% | [4] -2.85% | [5] -7.45% | [6] 9.35%

O=C=Nc1ccccc1[N+](=O)[O-]
inactive: [1] -4.25% | [2] -28% | [3] -15.8% | [4] -65.5% | [5] -0.55% | [6] -9.2%

O=P1(O)c2ccccc2CSCc2ccccc21
inactive: [1] 24.4% | [2] -7.35% | [3] -11.8% | [4] -2.8% | [5] -2.65% | [6] -31.8%

COc1ccc(C(C)(C)C#N)cc1
inactive: [1] -20.7% | [2] 13.6% | [3] -5.95% | [4] -12.8% | [5] -10.6% | [6] 31.6%

Cc1ccc(C)c(NCc2ccccc2)c1
inactive: [1] 41.6% | [2] 20.1% | [3] 8.85% | [4] -16.9% | [5] 36.9% | [6] 24.3%

O=c1c2cc([N+](=O)[O-])ccc2n2n1CCCC2
inactive: [1] 15.1% | [2] 9.45% | [3] -13.8% | [4] 16.9% | [5] -16% | [6] -10.4%

Cc1ccc2ccccc2c1CP(=O)(O)O
inactive: [1] -18.9% | [2] -11.1% | [3] -10.4% | [4] -10.6% | [5] 15.2% | [6] -31.4%

— PubChem BioAssay (NCI)
